Screening results as filed in PubChem BioAssay.
Hits are enriched below; roughly 3.5% of the tested compounds scored in any of these assays.
TEAD-YAP inh: TEAD-YAP interaction inhibition; 1.4% of 640,000 active; HEK-TIYL cells, TEAD-Gal4/YAP UAS-luciferase luminescence; inhibition, % at 9.12 µM; AID 1259422; in the data active means inhibition above about 32%
FBW7 act: activators of human E3 ligase FBW7; AlphaScreen FBW7–phospho-cyclin E peptide binding, activator screen; normalized activity (activation), % at 26.1 µM; 0.13% of 650,000 active; in the data active means normalized activity above about 1.9%;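 further: purified mutant Fbw7 with reduced substrate affinity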
GPR151 activ: activators of human GPR151; 1% of 650,000 active; AID 1508602; activation, % at 11.2 µM; PathHunter beta-arrestin GPR151 cells, luminescence; in the data active means activation above about 4.9%
Target sequence (Q8TDV0 whole entry, looked up): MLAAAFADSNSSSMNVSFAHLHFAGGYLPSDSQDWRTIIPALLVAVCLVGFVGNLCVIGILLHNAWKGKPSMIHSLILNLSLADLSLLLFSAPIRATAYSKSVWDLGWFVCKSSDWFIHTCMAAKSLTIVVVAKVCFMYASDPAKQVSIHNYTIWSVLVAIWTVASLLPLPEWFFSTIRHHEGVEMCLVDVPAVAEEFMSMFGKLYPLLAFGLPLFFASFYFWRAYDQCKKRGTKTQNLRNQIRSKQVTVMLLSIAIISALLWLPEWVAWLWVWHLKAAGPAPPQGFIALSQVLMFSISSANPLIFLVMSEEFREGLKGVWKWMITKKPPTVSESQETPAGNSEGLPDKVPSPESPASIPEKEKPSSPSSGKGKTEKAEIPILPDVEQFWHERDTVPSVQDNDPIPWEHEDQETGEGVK
MITF primary: inhibitors of human MITF | 0.91% of 650,000 active | inhibition, % at 2.6 µM | AID 1259374 | O75030 | AlphaScreen MITF homodimerization, bead proximity signal; in the data active means inhibition above about 50%
GPR151 conf act: confirmation of human GPR151 activators | shares compounds with GPR151 activ | GPR151 PathHunter beta-arrestin cells, luminescence, 90 min; % of EA-reagent control over plate median | activation, % at 11.2 µM | 6,700 tested, under 10 active;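 active means mean percent activation across replicates above the confirmation screen cutoff of 4.91%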
GPR119 ag: activates human GPR119 in a GPR151 counter-screen; shares compounds with GPR151 activ; GPR119 PathHunter beta-arrestin cells, luminescence, 90 min; 0 = compound-well median, 100 = enzyme-acceptor control; activation, % at 11.2 µM; 0.3% of 6,700 active; AID 1508611;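 active means mean percent activation in the counterscreen above 29.09%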;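 further: counterscreen on off-target GPR119 to flag nonselective hits from the GPR151 activator screen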
Each line names hits and unclear results; the compound was inactive in the other large screens (follow-up assays come after a bar, where shown); ! = not confirmed by another sample.

FC(F)(F)c1ccc(NC2CCCCC2)nc1	none
Cc1c(C)c2ccc(O)c(O)c2oc1=O	none
O=C1CCCN1CCCNc1nc(-c2ccc(N3CCOCC3)nc2)nc2c1ncn2CCN1CCCC1=O	none
Cc1onc(-c2ccccc2)c1C(=O)Nc1ccccc1Br	none
O=C1CCCN(c2ccc(F)c(C(F)(F)F)c2)N1	none
O=C(NC1CCCC1)N1CCN(c2nc3ccc(F)cc3s2)CC1	GPR151 activ 6.4 | GPR151 conf act inactive | GPR119 ag inactive
Cc1ccc(NC(=O)N2CCC(C(=O)NCCC3=CCCCC3)CC2)cc1	GPR151 activ 5.0 | GPR151 conf act inactive | GPR119 ag inactive
CCN(CC)CCN(C)Cc1ccccc1C	GPR151 activ 5.0 | GPR151 conf act inactive | GPR119 ag inactive
COc1ccc(N2CC(NC(=O)NC(c3ccccc3)c3ccccc3)CC2=O)cc1 (configuration not stated)	GPR151 activ 6.1 | GPR151 conf act inactive | GPR119 ag inactive
COCCCNc1nc2nonc2nc1N1CCN(C2CCCC2)CC1	GPR151 activ 5.7 | GPR151 conf act inactive | GPR119 ag inactive
Cc1ccc(C2Nn3c(C)nnc3SC2C(=O)N2CCCCCC2)cc1 (configuration not stated)	GPR151 activ 6.4 | GPR151 conf act inactive | GPR119 ag inactive
CC1=CC2=NC(Cc3ccc(Br)cc3)(NC(=O)c3ccccc3)C(=O)N2C=C1 (configuration not stated)	none
O=C(COc1ccccc1)NCCc1cn2ccsc2n1	GPR151 activ 5.0 | GPR151 conf act inactive | GPR119 ag inactive
FC(F)(F)c1cc(-c2ccccc2)n(-c2cc(N3CCCCC3)ncn2)n1	GPR151 activ 5.4 | GPR151 conf act inactive | GPR119 ag inactive
Cc1ccc(NC(=O)Cn2nnc(-c3ccccc3NC(=O)c3cccc(C)c3)n2)cc1	GPR151 activ 5.0 | GPR151 conf act inactive | GPR119 ag inactive
Cn1c(N/N=C\c2cccc(O)c2)cc(=O)n(C)c1=O	none
Cc1cc(NC(=O)CSc2nc3cc4c(cc3c(=O)n2Cc2ccco2)OCO4)n[nH]1	none
NC(=O)c1ccc2nc(N3CCN(c4ccccn4)CC3)sc2c1	GPR151 activ 8.1 | GPR151 conf act inactive | GPR119 ag inactive
CCCCOc1ccc(C(=O)N/C(=C/c2ccc(Cl)cc2)C(N)=O)cc1	GPR151 activ 9.8 | GPR151 conf act inactive | GPR119 ag inactive
O=C(O)C1CC=C(Cl)CC1C(=O)Nc1ccn[nH]1 (configuration not stated)	GPR151 activ 10.0 | GPR151 conf act inactive | GPR119 ag inactive
CN(C)S(=O)(=O)c1ccc(Cl)c(NC(=O)CN2CCNC(=O)C2)c1	GPR151 activ 5.2 | GPR151 conf act inactive | GPR119 ag inactive
CC(c1ccccc1)N1CC(C(=O)N2CCN(c3ccc(F)cc3)CC2)CC1=O (configuration not stated)	GPR151 activ 5.2 | GPR151 conf act inactive | GPR119 ag inactive
Clc1cccc(/C=N/Nc2ncc(Br)cn2)c1	none
COC(=O)C(=Cc1cc(OC)c(O)c([N+](=O)[O-])c1)C(=O)OC	GPR151 activ 5.7 | GPR151 conf act inactive | GPR119 ag inactive
CCOCCCNC(=O)Cn1ncc2c1-c1cc(C)ccc1OC2	none
COc1ccccc1-n1c(O)c(C=Nc2cccc(C)c2)c(=O)[nH]c1=O	none
COC(=O)c1ccc(/C=C/C(=O)c2ccc(OC)c(OC)c2)cc1	none
CC(C)N(C(=O)COC(=O)c1ccc(N)c([N+](=O)[O-])c1)c1ccccc1	none
COc1ccc(/C=N\NC(=O)COc2c(C)cccc2C)cc1OC	GPR151 activ 9.9 | GPR151 conf act inactive | GPR119 ag inactive
COc1cc2c(c(OC)c1)C(c1cc(OC)c(OC)cc1Br)CC(=O)N2 (configuration not stated)	GPR151 activ 5.1 | GPR151 conf act inactive | GPR119 ag inactive
COCCn1c(=NC(=O)c2ccc3ncsc3c2)sc2cc(OC)ccc21	none
Clc1ccccc1-c1nc(N2CCCC2)c2ccccc2n1	none
COc1ccc(-c2cc(C(F)(F)F)n3nc(C(=O)NC(C)(C)CC(C)(C)C)cc3n2)cc1OC	none
O=C(Cn1nnc(-c2ccccc2NC(=O)C2CC2)n1)Nc1ccccc1	none
Cc1ccc(C(C)C)c(OCC(O)CN2CCOCC2)c1 (configuration not stated)	none
O=C(CSc1nc2[nH]ncc2c(=O)n1-c1ccccc1)Nc1ccc(C(F)(F)F)cc1	none
COc1ccccc1OC1OC2COC(c3ccco3)OC2C(O)C1NC(C)=O (configuration not stated)	GPR151 activ 15 | GPR151 conf act inactive | GPR119 ag inactive
COc1ccc(CN[C@@H]2C[C@@H](C(=O)NC(C)C)N(C(C)C)C2)cc1C	none
O=C(Cc1ccc(F)cc1)Nc1c2c(nn1-c1ccc(F)cc1)CS(=O)(=O)C2	GPR151 activ 5.3 | GPR151 conf act inactive | GPR119 ag inactive
Cc1cc(C)nc(N2CCC(C(=O)Nc3ccc(Cl)cc3Cl)CC2)n1	GPR151 activ 9.5 | GPR151 conf act inactive | GPR119 ag inactive
CCN(CC)c1ccc(/C=C(\C#N)c2nn(-c3ccccc3)c(N)c2C#N)cc1	none
CCC(C)N(C)C(=O)c1cc2ccccc2c(-c2ccccc2Cl)n1 (configuration not stated)	GPR151 activ 5.4! | GPR151 conf act inactive | GPR119 ag inactive
Cn1c(=O)c2sccc2n2c(CCCC(=O)Nc3ccccc3F)nnc12	none
Fc1ccccc1N1N=C(c2ccc(Br)cc2)CC1c1ccccc1Cl (configuration not stated)	none
CCOc1ccc(-n2c(=S)sc3c(=O)n(-c4ccccc4)c(SCc4ccccn4)nc32)cc1	none
CCOC(=O)/C(C#N)=C(\C)c1ccccc1	GPR151 activ 7.0 | GPR151 conf act inactive | GPR119 ag inactive
CN(C)c1ccc(NC(=O)CC2NCCNC2=O)cc1 (configuration not stated)	GPR151 activ 5.0 | GPR151 conf act inactive | GPR119 ag inactive
COc1cccc(-n2c(CN3CCSCC3)n[nH]c2=S)c1	none
CNC(=O)c1cc(F)ccc1Nc1cc(Nc2cccc(OC)c2)ncc1C(F)(F)F	GPR151 activ 9.3 | GPR151 conf act inactive | GPR119 ag inactive
O=[N+]([O-])c1cc2c(cc1/C=C/c1ccccn1)OCO2	none
CC1(C)CC(=O)C(Sc2ccc(Br)cc2)C(=O)C1	none
COc1ccc2o/c(=N\NC(=O)c3ccccc3Nc3ccccc3)c(C(N)=O)cc2c1	GPR151 activ 21.7 | GPR151 conf act inactive | GPR119 ag inactive
CC(C)(C)Nc1nc(-c2cccc(Br)c2)cs1	GPR151 activ 7.5 | GPR151 conf act inactive | GPR119 ag inactive
CN1CCN(CCCNC(=O)c2ccc3c(Cl)c4c(nc3c2)CCC4)CC1	none
